Here are results for 13 molecules from PubChem BioAssay AID652175 (National Center for Advancing Translational Sciences (NCATS), 2013).

Results filed as inconclusive are left out. Values without a mark were called inactive. The source made the active and inactive calls. The call rests on the fitted dose curve; in most records, active means well fitted inhibition curve with a large enough effect; inconclusive means small, poorly fitted or top-dose-only effect; inactive means no such curve, though single readings can be large or run the other way.

A short description of this test: qHTS Assay for Lipid Storage Modulators: S3 Assay against Probe and Analogs. Conditions: Drosophila S3 cells, BODIPY lipid droplet fluorescence, 18-24 h, oleic acid added to induce droplets; series mostly up to 46.1 µM; activity, negative = lipid storage inhibition: at the top concentration. Summed up:
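Drosophila S3 cells, 5,000/well, dosed with compounds (0.46% DMSO final) and oleic acid to induce lipid droplets, 18-24 h at 25 °C. BODIPY 493/503 and Cell Tracker Red read by laser-scanning cytometry; % activity relative to 20 uM Triacsin C.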
Consider `COc1cc(C)c(Sc2cnc(NC(=O)c3ccc(CNC(C)C(C)(C)C)cc3)s2)cc1C(=O)N1CCN(C(C)=O)CC1` (stereo not drawn), for which the “activity, negative = lipid storage inhibition” value is 120%.
Take `O=C(NCCc1ccc2c(c1)OCO2)c1cc2sccc2n1Cc1ccccc1`: the “activity, negative = lipid storage inhibition” value is 3.33%.
On to `CCOc1ccc(CCNC(=O)c2cc3sccc3n2Cc2ccccc2)cc1OCC`, for which the Potency is 4.2 nM (active).
In the case of `CC1(C)CCC(c2ccc(Cl)cc2)=C(CN2CCN(c3ccc(C(=O)NS(=O)(=O)c4ccc(N[C@H](CCN5CCOCC5)CSc5ccccc5)c(S(=O)(=O)C(F)(F)F)c4)cc3)CC2)C1`, the Potency was 526 nM (active).
As for `CCOc1ccc(CCNC(=O)Cc2ccccc2)cc1OCC`, the “activity, negative = lipid storage inhibition” value was 46.7%.
In the case of `CCOc1ccc(CCNC(=O)c2ccnn2Cc2cccc(C)c2)cc1OCC`, the “activity, negative = lipid storage inhibition” value is -100%.
Still for that read-out and setting: for `O=C(Nc1ccccc1-c1cn2c(CN3CCNCC3)csc2n1)c1cnc2ccccc2n1` the value was -100%; for `Cc1cn(-c2cc(NC(=O)c3ccc(C)c(Nc4nccc(-c5cccnc5)n4)c3)cc(C(F)(F)F)c2)cn1`, 110%.
Take `O=C(Nc1cccc2c1cnn2-c1ccc(F)cc1)c1ccccn1`: the “activity, negative = lipid storage inhibition” value was 123%.
Regarding `O=C(Nc1cccc2nn(-c3ccc(F)cc3)cc12)c1ccccn1`, the “activity, negative = lipid storage inhibition” value is 193%.
As to `O=C(NC1CCCc2c1cnn2-c1ccc(F)cc1F)c1ccsc1` (stereo not drawn), the Potency is 11.8 nM (active).
Take `O=C(NC1CCCc2c1cnn2CCO)c1ccccn1` (stereo not drawn): the “activity, negative = lipid storage inhibition” value was -100%.
Same read-out and setting: as for `CCOC(=O)C1CCN(C(=O)C2(NC(=O)Nc3ccc(F)cc3F)CCCCC2)CC1`, the figure is -100%.
